{"source": "PubChem BioAssay (Tox21)", "note": "Results filed as inconclusive are left out. Activity calls are given as the source filed them. The call rests on the fitted dose curve. On the % scale 0 is the no-effect control and ±100 the full control effect."}
{"test": "qHTS assay to identify small molecule agonists or antagonists of the thyroid stimulating hormone receptor (TSHR) signaling pathway - wild type cell line counter screen (AID 1259384)", "settings": "HEK293 wild type, cAMP HTRF counter-screen, stronger effect = higher value; series mostly up to 92.4 µM", "excerpt": "U.S. Tox21 Program National Center for Advancing Translational Sciences [NCATS] NIH Chemical Genomics Center [NCGC] U.S. Environmental Protection Agency [EPA] National Institutes of Environmental Health Sciences [NIEHS] National Toxicology Program [NTP] U.S. Food and Drug Administration [FDA] Tox21 Assay Overview: TSHR is the receptor for thyrotropin (thyroid stimulating hormone or TSH), a member of the glycoprotein hormone family. TSH is released by the anterior pituitary gland and is the main regulator of thyroid gland growth and development. Upon binding circulating thyrotropin, a G-protein signal cascade activates adenylyl cyclase and […] cAMP concentration is increased. cAMP is a key second messenger involved extensively in cellular signal transduction pathways associated with the majority of G-protein coupled receptors (GPCRs). The activation of these GPCRs by neurotransmitters, lipids, nucleotides, peptides and hormones results in the activation or the inhibition of plasma membrane-bound adenylate cyclase through heterotrimeric G-proteins. A cell-based TSHR-Hek293 assay can be used to identify TSHR agonists. To eliminate the false positive compounds identified from screening a cell-based TSHR-Hek293 cell line, cAMP assay in a wild type Hek293 cells was used as a counter screening.\nTox21 Assay Protocol Summary: Hek293 cells (wild type) were dispensed at 800 cells/4 uL/well in 1536-well white plates using a Multidrop dispenser. After the assay plates were incubated at a 37 C/5% CO2 incubator for 18 hrs, 23 nL of compounds dissolved in DMSO, positive controls or DMSO only was transferred to the assay plate by a pin tool, followed by 1 ul medium containing Ro20-1724. After 30 min of incubation at room temperature, 2.5 ul/well of cAMP-d2 and 2.5 ul/well of anti-cAMP-cryptate were added respectively into the assay plates using a Flying Reagent Dispenser. The plates were incubated at room temperature for 1 hr. The fluorescence intensity in the plates was measured using an Envision plate reader. Each test compound was measured at 15 concentrations and in triplicates."}
{"smiles": "CC(=O)O[C@@H]1CC2CCC1(C)C2(C)C", "note": "(stereo not given in full)", "outcome": "inactive"}
{"smiles": "OCC1CCC(CO)CC1", "note": "(stereo not given)", "outcome": "inactive"}
{"smiles": "CO/N=C(/C(=O)N[C@@H]1C(=O)N2C(C(=O)[O-])=C(C[n+]3ccn4ncccc43)CS[C@H]12)c1nsc(N)n1", "outcome": "inactive"}
{"smiles": "CC1(C)Cc2cccc(N)c2O1", "outcome": "inactive"}
{"smiles": "C=C(C)[C@@H]1CC=C(C)C(=O)C1", "outcome": "inactive"}
{"smiles": "CCCCCCCCCCCCCCC(=O)NC(CO)CCCCCCCCCCCCCC", "note": "(stereo not given)", "outcome": "inactive"}
{"smiles": "CN1CCOC(c2ccccc2)c2ccccc2C1", "note": "(stereo not given)", "outcome": "inactive"}
{"smiles": "CCNC(=O)NCc1cccc(Cl)c1", "outcome": "inactive"}
{"smiles": "NCCOCCN", "outcome": "inactive"}
{"smiles": "CCN(CC)CCN", "outcome": "inactive"}
{"smiles": "CC(=O)C1C(=O)C=C(C)OC1=O", "note": "(stereo not given)", "outcome": "inactive"}
{"smiles": "CC(C)(CO)C(O)C(=O)NCCCO", "note": "(stereo not given)", "outcome": "inactive"}
{"smiles": "CC1=NN(c2ccc(S(=O)(=O)O)cc2)C(=O)C1", "outcome": "inactive"}
{"smiles": "CC(C)[C@H]1CC[C@H](C)C[C@@H]1O", "outcome": "inactive"}
{"smiles": "Cc1cccc(Cl)c1", "outcome": "inactive"}
{"smiles": "OC[C@@H](O)C(O)[C@@H](O)CO", "note": "(stereo not given in full)", "outcome": "inactive"}
{"smiles": "C=CCCCCCCCCC(=O)OCCCC", "outcome": "inactive"}
{"smiles": "COc1ccc(CCO)cc1", "outcome": "inactive"}
{"smiles": "OCC1(CO)COCOC1", "outcome": "inactive"}
{"smiles": "CCCCCC/C=C/C(=O)OC", "outcome": "inactive"}
{"smiles": "O=C[O][Al]([O]C=O)[O]C=O", "outcome": "inactive"}
{"smiles": "COC(=O)/C=C\\C(=O)O", "outcome": "inactive"}
{"smiles": "C[C@H]1[C@@H](c2ccccc2)NC(=O)N1C", "outcome": "inactive"}
{"smiles": "CCCCCCCCCCCCCCCCCCOCCO", "cAMP activity change": "-0.284% [at 18.9 µM] (inactive)"}
{"smiles": "COc1cc(/C=C/C(N)=O)cc(OC)c1OC", "outcome": "inactive"}
{"smiles": "CC1=C(O)C(=O)C(C)O1", "note": "(stereo not given)", "outcome": "inactive"}
{"smiles": "C=Cc1ccc(C(C)(C)C)cc1", "outcome": "inactive"}
{"smiles": "CN(C)CCOC(=O)C(c1ccccc1)C1(O)CCCC1", "note": "(stereo not given)", "outcome": "inactive"}
{"smiles": "COC(=O)CCCCC(=O)O", "outcome": "inactive"}
{"smiles": "O=C1NC(c2ccccc2)(c2ccccc2)C(=O)N1COP(=O)(O)O", "outcome": "inactive"}
{"smiles": "CCCCSCCCC", "outcome": "inactive"}
{"smiles": "CN(C)CCN(C)CCO", "outcome": "inactive"}
{"smiles": "C=CCOC(=O)CCCCCC", "outcome": "inactive"}
{"smiles": "CCCCOC(=O)[C@H](C)O", "outcome": "inactive"}
{"smiles": "O=C1OCCO1", "outcome": "inactive"}
{"smiles": "CCCc1ccc(O)cc1", "outcome": "inactive"}
{"smiles": "CC(C)=CCC/C(C)=C/COC=O", "outcome": "inactive"}
{"smiles": "CCOCCOCC", "outcome": "inactive"}
{"smiles": "CC(C)COC(=O)c1ccccc1", "outcome": "inactive"}
{"smiles": "COC(=O)c1ccccc1C(=O)O", "outcome": "inactive"}
